Compound activity from PubChem BioAssay.
The entries come from a sample that favours hits as a whole.
ST2 inh – inhibitors of human ST2 (IL1RL1) binding to IL-33, primary screen, biochemical, AlphaLISA; Interleukin-1 receptor-like 1 (Homo sapiens), Q01638; AlphaLISA ST2-Fc/biotin-IL-33 interaction, 1 h; inhibition, % for hits at 17 µM; actives 2.3% (n = 78,000); AID 1259354, 2018; in the data active means inhibition above about 30%
Target sequence (Q01638 whole entry, looked up): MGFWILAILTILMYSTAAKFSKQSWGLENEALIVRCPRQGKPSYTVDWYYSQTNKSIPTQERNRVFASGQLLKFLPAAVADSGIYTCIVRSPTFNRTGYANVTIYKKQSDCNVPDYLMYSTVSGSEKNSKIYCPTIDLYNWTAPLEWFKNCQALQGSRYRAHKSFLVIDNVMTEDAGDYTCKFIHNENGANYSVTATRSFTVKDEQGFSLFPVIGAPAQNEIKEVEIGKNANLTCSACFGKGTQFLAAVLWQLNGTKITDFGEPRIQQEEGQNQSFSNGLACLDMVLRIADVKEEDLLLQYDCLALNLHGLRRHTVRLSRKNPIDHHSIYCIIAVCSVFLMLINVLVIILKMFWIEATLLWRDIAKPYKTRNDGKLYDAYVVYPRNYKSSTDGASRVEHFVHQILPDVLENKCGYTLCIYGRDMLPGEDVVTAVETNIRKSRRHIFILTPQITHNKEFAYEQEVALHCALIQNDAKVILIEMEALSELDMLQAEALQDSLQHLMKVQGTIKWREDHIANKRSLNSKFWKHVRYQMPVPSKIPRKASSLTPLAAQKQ
An asterisk follows results filed as active; i = inactive.

SMILES | ST2 inh
CCc1ccc(N=Cc2cccc([N+](=O)[O-])c2O)cc1 | i
O=C(CN1CCN(Cc2cccc(Cl)c2)C1=O)NCCN1CCOCC1 | i
O=C(Nc1ccccc1-c1ccccc1)c1ccc(Br)o1 | i
CC1CC(=O)C2=C(C1)OC(N)=C(C#N)C21C(=O)Nc2ccccc21 (stereo not drawn) | i
Cn1nc(-c2ccc(Cl)cc2)c2cc(C(=O)N3CCN(c4ccc(Cl)cc4)CC3)sc21 | i
CNCc1cn(C[C@H]2O[C@@H](CC(=O)N(C)Cc3ccccc3)[C@H](O)[C@@H]2O)nn1 | i
Cc1cccc(NC(=O)CN2C(=O)C(=O)c3ccccc32)c1 | i
Cc1cc(C)c(S(=O)(=O)n2cnc3ccccc32)c(C)c1 | i
O=C(c1ccccc1-c1ccccc1)N1CCC(Cn2cc(CO)nn2)CC1 | i
COc1ccc(N=c2scc(-c3ccc4c(c3)OCCO4)n2CCO)cc1 | 32.0%*
O=C1NC(=Nc2ccccc2)S/C1=C/c1ccc(F)c(Br)c1 | 43.0%*
Cc1noc(C)c1-c1ccc(Cl)c(Cl)c1 | 49.0%*
CC(C)CNc1nc(-c2ccccc2)nc2ccccc12 | i
COc1ccc(C2=CC(=O)Nc3ccccc3S2)cc1 | i
COc1ccc(OCc2nc(C#N)c(N3CCC(C(N)=O)CC3)o2)cc1 | i
CCN(CC)c1ccc(C2C(C#N)=C(N)Oc3n[nH]c(C)c32)cc1 (stereo not drawn) | i
CC1=NN(c2ccccc2)C(=O)/C1=C\c1ccc(OCc2ccccc2)cc1 | 32.0%*
Oc1oc(-c2ccccc2)nc1C=Nc1cccc(Cl)c1 | i
CN(CC(=O)N1CCN(c2ccccc2)CC1)S(=O)(=O)c1ccc(Br)cc1 | i
CCC1C=CCN1C(=O)c1cnn2cc(CN(CC)CC)cnc12 (stereo not drawn) | i
O=[N+]([O-])c1ccc(N2CCN(c3ccccc3)CC2)c2ncccc12 | 32.0%*
CCC(=O)Nc1c(C(=O)Nc2ccccc2F)oc2ccccc12 | i
CNc1oc(-c2ccc(F)cc2)nc1S(=O)(=O)c1ccccc1 | i
C=CCC(CC=C)(NS(=O)(=O)c1ccc(NC(C)=O)cc1)c1ccccc1 | i
O=[N+]([O-])c1cccc2c(Br)[nH]nc12 | i
SMILES | ST2 inh
Cc1ccc(C(=O)Nc2cccc(OCc3cc(=O)n4cc(Cl)ccc4n3)c2)cc1 | i
COCCn1c(CNS(=O)(=O)c2ccc3c(c2)CCCC3)nc2cccnc21 | i
CCc1ccccc1NC(=O)c1ccc(F)cc1 | i
Cc1ccc(OCC(=O)Nc2ccc(N3CCCC3)cc2)cc1C | 59.0%*
O=C(CCCOc1ccc(Cl)cc1)Nc1cccc([N+](=O)[O-])c1 | i
CCCCN(C)CCCNC(=O)CN1C(=O)/C(=C\c2cccc(Cl)c2)Sc2ccccc21 | 43.0%*
COc1ccc(C(=O)N(c2ccc(C(C)C)cc2)C2C=CS(=O)(=O)C2)cc1 (stereo not drawn) | i
CC(C)(C)CN1CCCC2(CCN(C(=O)c3ccc(Cn4cnnn4)cc3)C2)C1 (stereo not drawn) | i
CCN(CC)C(=O)c1ccc([N+](=O)[O-])o1 | i
CCOc1ccccc1/C=C1/SC(=O)NC1=O | i
O=C(CSc1cn(CCNC(=O)c2ccc(F)cc2)c2ccccc12)Nc1ccccc1F | i
O=[N+]([O-])c1ccc(S(=O)(=O)N2CCN(CCCc3ccccc3)CC2)cc1 | 34.0%*
CCOCCCNCc1c(Cl)cccc1Cl | i
CCOC(=O)c1c(NC(=O)c2cc3ccccc3oc2=O)sc2c1CCN(CC)C2 | 33.0%*
O=C(NC1CC(=O)N(c2ccccc2)C1)c1ccc(Br)o1 (stereo not drawn) | i
Cc1ccc(N2CN=C3SCC(=O)N3C2)cc1Cl | i
COc1ccc(CC(=O)N2CC[C@@H](CC(=O)O)[C@@H](CCN3CCN(c4ccccn4)CC3)C2)cc1 | i
COc1ccc(OC)c(-c2nc(COc3cccnc3C)c(C)o2)c1 | i
O=C1NC(=Nc2cccc(Br)c2)SC1(CO)CO | i
CCOC(=O)Cc1ccc(NC(=O)Nc2c(C)nc3nc[nH]n3c2=O)cc1 | i
O=C(Oc1ccccc1)c1cc2cc(Cl)cc(Cl)c2oc1=O | i
CCOC(=O)C(C)Sc1nc(C)nc2c1c(=O)n(C)c(=O)n2C (stereo not drawn) | i
Cn1cc(-c2ccc(C(=O)N3CCCN(c4ncccn4)CC3)cn2)cn1 | i
COc1ccc(C(=O)Nc2cccc(C)c2C)cc1Br | i
O=C1NC(=Nc2ccccc2Cl)S/C1=C/c1cc2c(cc1Cl)OCO2 | 31.0%*
SMILES | ST2 inh
CCN1CCCC1CNC(=O)C1c2cc(OC)c(OC)cc2C(=O)N(C)C1c1cccs1 (stereo not drawn) | i
Cc1ccc(CNC(=O)CSC2=Nc3ccccc3C3=NC(C(C)C)C(=O)N23)cc1 (stereo not drawn) | i
CCOc1ccc(S(=O)(=O)N=C2C=C(Nc3ccc(OC)cc3)C(=O)c3ccccc32)cc1 | 93.0%*
Cc1cc(CNC(=O)CN2C[C@@H](C)O[C@@H](C)C2)c2[nH]c(C)c(C)c2c1 | i
O=C(O)c1cccc(Nc2nc(-c3cccs3)cs2)c1 | i
COc1ccc(-c2c(-c3ccc(OC)cc3O)n[nH]c2C)cc1 | i
O=C1NC(=Nc2ccccc2)S/C1=C/c1cc(Br)ccc1O | 36.0%*
COc1ccc(-c2nnc([C@H]3CCN(Cc4ccc(C(F)(F)F)cc4)C3)o2)cc1 | i
Cc1ccc(Cl)cc1NS(=O)(=O)c1ccc2[nH]c(=O)c(=O)[nH]c2c1 | i
CC(=O)Nc1ccc(Oc2ncnc3sc4c(c23)CCCC4)cc1 | i
NC(=O)c1nn2c(c1Br)NC(c1ccc(Br)o1)CC2C(F)(F)F (stereo not drawn) | i
COc1cc([N+](=O)[O-])ccc1NC(=O)c1c(C)nn(-c2ccccc2)c1Cl | i
CC1=C(C(=O)Nc2ccccn2)C(c2cccc(Cl)c2Cl)C2=C(CCCC2=O)N1 (stereo not drawn) | i
CCc1nnc(CN(Cc2nc(-c3ccco3)no2)C(C)C)o1 | i
Cc1ccc(C2CC(C(F)(F)F)n3nc(C(=O)N4CCCCC4)cc3N2)cc1 (stereo not drawn) | i
N#CC1=C(SCC(N)=O)NC(=O)CC1c1ccc(Br)cc1 (stereo not drawn) | i
COc1cc(C(=O)NCCc2ccccc2)cc(OC)c1OC | i
Cc1nc(C(C)C)sc1C(=O)N1CCN(Cc2ccccc2CO)CC1 | i
COc1ccc(NS(=O)(=O)c2cccc(C(=O)Nc3ccccc3C(=O)O)c2)cc1 | i
CCC(CC)CC(=O)NC1C=CS(=O)(=O)C1 (stereo not drawn) | i
CNC(=O)C1CCC(Cn2c(=O)c3sccc3n(CC(=O)N3CCCC(C)C3)c2=O)CC1 (stereo not drawn) | i
COc1ccc(/C=C2/SC(=Nc3ccccc3)NC2=O)c(OC)c1OC | 45.0%*
O=C1c2ccccc2C(=O)N1CC(O)COc1ccc(Br)cc1 (stereo not drawn) | i
COc1ccccc1Oc1nc2c(c(=O)n(C)c(=O)n2C)n1Cc1ccccc1F | 31.0%*
Cc1nonc1C1CCCN1C(=O)CN1CCOc2ccccc2C1 (stereo not drawn) | i
Cc1ccc(C)c(OCCNC(=O)c2cc(=O)[nH][nH]2)c1 | i
COc1ccc(-c2nc(C)ncc2C)cc1Cl | i
C=CCn1c(=O)[nH]c2cc(C(=O)NCc3ccccc3)ccc2c1=O | i
C=CCn1c(SCC(=O)Nc2ccccc2[N+](=O)[O-])nc2sc(CC)cc2c1=O | 30.0%*
COc1ccc(CCC(=O)NCc2ccco2)cc1 | i
